Assay results as given in PubChem BioAssay AID1159580 (chemical genetic matrix, 2015).
The campaign covered roughly 5,500 compounds. About 2,000 (36%) were called active. Inconclusive results (about 18%) are left out. No stated cut-off is given here; in the data, active means normalized growth mostly below about 0.91 (no sharp cut-off); inconclusive means no clear call, values can overlap the other calls; inactive means mostly above about 0.92. The list shows a part of the results.

Test: chemical genetic growth profiling, strain panel (AID 1159580);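 further: tested at 20 µM; growth read once vehicle control cultures reached saturation at 30 °C; 1 = growth at the plate median or of vehicle wells; lower values mean less growth of the strain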
Conditions: growth OD

Measured: normalized growth

O=C(O)/C=C/c1ccc(O)c(O)c1
inactive: S. cerevisiae deletion strains, locus YJR043C, strain POL32, hits give low values 1.01 | S. cerevisiae deletion strains, locus YJR066W, strain TOR1, hits give low values 0.95 | S. cerevisiae deletion strains, locus YKL009W, strain mrt4, hits give low values 1.05 | S. cerevisiae deletion strains, locus YKL068W, hits give low values 1.01 | S. cerevisiae deletion strains, locus YKL085W, strain MDH1 (second series), hits give low values 1.02 | S. cerevisiae deletion strains, locus YKL085W, strain MDH1, hits give low values 1.02 | S. cerevisiae deletion strains, locus YKL160W, strain elf1, hits give low values 1 | S. cerevisiae deletion strains, locus YKL190W, strain CNB1, hits give low values 1.01 | S. cerevisiae deletion strains, locus YKR001C, strain vps1, hits give low values 1 | S. cerevisiae deletion strains, locus YKR026C, strain gcn3, hits give low values 1 | S. cerevisiae deletion strains, locus YKR091W, strain srl3, hits give low values 1 | S. cerevisiae deletion strains, locus YLL001W, strain dnm1, hits give low values 0.992 | S. cerevisiae deletion strains, locus YLL026W, hits give low values 0.992 | S. cerevisiae deletion strains, locus YLL041C, strain sdh2, hits give low values 1 | S. cerevisiae deletion strains, locus YLR027C, strain aat2, hits give low values 0.989 | S. cerevisiae deletion strains, locus YLR039C, strain RIC1, hits give low values 1.01 | S. cerevisiae deletion strains, locus YLR058C, strain SHM2, hits give low values 1.01 | S. cerevisiae deletion strains, locus YLR102C, strain apc9, hits give low values 1.01 | S. cerevisiae deletion strains, locus YLR113W, strain HOG1, hits give low values 0.985 | S. cerevisiae deletion strains, locus YLR221C, strain rsa3, hits give low values 1 | S. cerevisiae deletion strains, locus YLR258W, strain gsy2, hits give low values 0.999 | S. cerevisiae deletion strains, locus YLR262C, strain YPT6 (second series), hits give low values 0.993 | S. cerevisiae deletion strains, locus YLR262C, strain YPT6, hits give low values 0.998 | S. cerevisiae deletion strains, locus YLR268W, strain sec22, hits give low values 1.03 | S. cerevisiae deletion strains, locus YLR320W, strain mms22, hits give low values 1.02 | S. cerevisiae deletion strains, locus YLR330W, strain CHS5, hits give low values 1.02 | S. cerevisiae deletion strains, locus YLR342W, strain FKS1 (second series), hits give low values 1.07 | S. cerevisiae deletion strains, locus YLR342W, strain FKS1, hits give low values 1.01 | S. cerevisiae deletion strains, locus YLR357W, strain rsc2, hits give low values 1.01 | S. cerevisiae deletion strains, locus YLR370C, strain arc18, hits give low values 1 | S. cerevisiae deletion strains, locus YLR371W, strain rom2, hits give low values 1.01 | S. cerevisiae deletion strains, locus YLR384C, strain iki3, hits give low values 0.999 | S. cerevisiae deletion strains, locus YLR418C, strain cdc73, hits give low values 1.05 | S. cerevisiae deletion strains, locus YML016C, strain PPZ1, hits give low values 1.01 | S. cerevisiae deletion strains, locus YML032C, strain rad52, hits give low values 0.998 | S. cerevisiae deletion strains, locus YML120C, strain ndi1, hits give low values 1.01 | S. cerevisiae deletion strains, locus YML124C, strain tub3, hits give low values 1 | S. cerevisiae deletion strains, locus YMR058W, strain fet3, hits give low values 1.01 | S. cerevisiae deletion strains, locus YMR078C, strain ctf18, hits give low values 1.01 | S. cerevisiae deletion strains, locus YMR125W, strain sto1, hits give low values 1 | S. cerevisiae deletion strains, locus YMR129W, hits give low values 1 | S. cerevisiae deletion strains, locus YMR205C, strain PFK2, hits give low values 0.999 | S. cerevisiae deletion strains, locus YMR223W, strain ubp8, hits give low values 0.997 | S. cerevisiae deletion strains, locus YMR231W, strain pep5, hits give low values 0.98 | S. cerevisiae deletion strains, locus YMR307W, strain GAS1, hits give low values 1.04 | S. cerevisiae deletion strains, locus YNL067W, strain RPL9B, hits give low values 0.994 | S. cerevisiae deletion strains, locus YNL071W, strain lat1, hits give low values 1.01 | S. cerevisiae deletion strains, locus YNL153C, strain GIM3, hits give low values 0.999 | S. cerevisiae deletion strains, locus YNL175C, strain NOP13, hits give low values 1 | S. cerevisiae deletion strains, locus YNL183C, strain NPR1, hits give low values 0.971 | S. cerevisiae deletion strains, locus YNL197C, strain WHI3, hits give low values 1.01 | S. cerevisiae deletion strains, locus YNL209W, strain ssb2, hits give low values 0.998 | S. cerevisiae deletion strains, locus YNL224C, strain SQS1, hits give low values 0.997 | S. cerevisiae deletion strains, locus YNL233W, strain BNI4, hits give low values 1 | S. cerevisiae deletion strains, locus YNL248C, strain rpa49, hits give low values 1 | S. cerevisiae deletion strains, locus YNL250W, strain rad50, hits give low values 1 | S. cerevisiae deletion strains, locus YNL271C, strain bni1, hits give low values 0.998 | S. cerevisiae deletion strains, locus YNL298W, strain CLA4, hits give low values 0.98 | S. cerevisiae deletion strains, locus YNL307C, strain MCK1, hits give low values 1.01 | S. cerevisiae deletion strains, locus YNL322C, strain KRE1 (second series), hits give low values 0.998 | S. cerevisiae deletion strains, locus YNL322C, strain KRE1, hits give low values 1.02 | S. cerevisiae deletion strains, locus YNR049C, strain mso1, hits give low values 1.01 | S. cerevisiae deletion strains, locus YNR052C, strain pop2, hits give low values 0.993 | S. cerevisiae deletion strains, locus YOL012C, strain htz1 0.725 | S. cerevisiae deletion strains, locus YOL147C, strain pex11, hits give low values 1.01 | S. cerevisiae deletion strains, locus YOR001W, strain rrp6, hits give low values 1.02 | S. cerevisiae deletion strains, locus YOR061W, strain CKA2, hits give low values 1.02 | S. cerevisiae deletion strains, locus YOR069W, strain VPS5, hits give low values 1.01 | S. cerevisiae deletion strains, locus YOR070C, strain gyp1, hits give low values 0.972 | S. cerevisiae deletion strains, locus YOR080W, strain dia2, hits give low values 1 | S. cerevisiae deletion strains, locus YOR083W, strain WHI5 (second series), hits give low values 1.01 | S. cerevisiae deletion strains, locus YOR083W, strain WHI5, hits give low values 1 | S. cerevisiae deletion strains, locus YOR106W, strain vam3, hits give low values 1.04 | S. cerevisiae deletion strains, locus YOR136W, strain idh2, hits give low values 1.02 | S. cerevisiae deletion strains, locus YOR144C, strain elg1, hits give low values 1.01 | S. cerevisiae deletion strains, locus YOR184W, strain ser1, hits give low values 1 | S. cerevisiae deletion strains, locus YOR231W, strain MKK1, hits give low values 1.03 | S. cerevisiae deletion strains, locus YOR265W, strain rbl2, hits give low values 0.988 | S. cerevisiae deletion strains, locus YOR270C, strain vph1, hits give low values 1 | S. cerevisiae deletion strains, locus YOR290C, strain snf2, hits give low values 1.01 | S. cerevisiae deletion strains, locus YOR316C, strain cot1, hits give low values 1 | S. cerevisiae deletion strains, locus YPL051W, strain arl3, hits give low values 0.994 | S. cerevisiae deletion strains, locus YPL055C, strain LGE1, hits give low values 1.01 | S. cerevisiae deletion strains, locus YPL078C, strain atp4, hits give low values 1 | S. cerevisiae deletion strains, locus YPL106C, strain sse1, hits give low values 0.992 | S. cerevisiae deletion strains, locus YPL240C, strain hsp82, hits give low values 1 | S. cerevisiae deletion strains, locus YPL256C, strain CLN2, hits give low values 0.985 | S. cerevisiae deletion strains, locus YPR119W, strain clb2, hits give low values 1.01 | S. cerevisiae deletion strains, locus YPR141C, strain kar3, hits give low values 1.04 | S. cerevisiae deletion strains, locus YPR163C, strain tif3, hits give low values 1 | S. cerevisiae deletion strains, locus YPR167C, strain met16, hits give low values 1.02 | S. cerevisiae deletion strains, strain wtn01, hits give low values 1.04 | S. cerevisiae strains, strain wild type, hits give low values 1.01
